Reference: PubChem BioAssay (NCATS)
Inconclusive results are not listed. Values without a mark were called inactive. Calls of active or inactive are those of the source. Calls follow the shape of the dose curve; as a rule, active = well fitted curve in the direction sought with a large enough effect; inconclusive = small, poorly fitted or top-dose-only effect, or another doubt; inactive = no such curve, though single readings can be large; an effect the other way counts as inactive or inconclusive. Bridge positions count the residues as written; N and C are the ends. Square brackets hold non-standard residues; d marks the D form. Side chains are listed from the residue outwards. Peptide text beside a SMILES is read from it. * marks the point of attachment. Phg(4-OMe) = COc1ccc([C@H](N)C(=O)O)cc1; d(aIle) = CC[C@H](C)[C@@H](N)C(=O)O; d(aThr) = C[C@@H](O)[C@@H](N)C(=O)O; NMeF = CN[C@@H](Cc1ccccc1)C(=O)O; Isobutyryl = CC(C)C(=O)*

Test system: Zika virus NS2B-NS3 protease (linked construct)
Experiment: Primary screen NINDS Rhodamine qHTS for Zika virus inhibitors (AID 1347160); also: nearly all actives have a fitted effect of over 55% in size
Settings: purified NS2B-NS3 protease, Rhodamine110 substrate fluorescence; series mostly up to 112 µM; activity change, negative = inhibition: at the top concentration
Outline: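 Kinetic fluorescence (Ex 480 nm, Em 540 nm) over 15 min with 1.5 microM Rhodamine110 peptide and 25 nM linked protease.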
% is scaled to controls: 0 for no effect and ±100 for the full control effect; potency is read from the fitted curve at half-maximal effect.

Row | Compound | activity change, negative = inhibition | Potency
1 | COc1cc2c(cc1OC)[C@@H](c1ccc3c(c1)OCO3)C(C)C(C)C2=O (some centres undefined) | -11% | –
2 | C/C=C(/C)c1c(Cl)c(O)c(C)c2c1Oc1c(Cl)c(O)c(Cl)c(C)c1C(=O)O2 | – | 1.96 µM (active)
3 | CC(C)C[C@@H]1c2c(O)c(C=O)c(O)c(C=O)c2O[C@]2(C)C=C[C@@H](C(C)C)C[C@H]12 | – | 13.9 µM (active)
4 | C/C=C(/C)c1cc(O)c(C)c2c1Oc1cc(O)cc(C)c1C(=O)O2 | – | 24.7 µM (active)
5 | CC(C)[C@]12CC[C@@]3(C)[C@H](C)CC[C@H](O)[C@@]3(CC1)c1cc3c(cc12)[nH]c1ccccc13 | – | 27.7 µM (active)
6 | C[C@H]1C=C[C@H]2CCCC[C@@H]2[C@H]1C(=O)[C@H]1CC2=C(C(=O)O)CCN2C1=O | – | 11 µM (active)
7 | C/C=C(/C)c1c(Cl)c(OC)c(C)c2c1Oc1c(Cl)c(O)c(Cl)c(C)c1C(=O)O2 | – | 1.39 µM (active)
8 | C/C(=C\CC[C@@H](C)[C@H]1CC[C@]2(C)C3=CCC4C(C)(C)[C@@H](O)C[C@@H](O)[C@]4(C)C3[C@H](O)C[C@@]12C)CO (some centres undefined) | – | 19.6 µM (active)
9 | COC12OC1(C13OC1(OC)C(=O)c1cc4cc(C)oc(=O)c4c(O)c1C3O)C(O)c1c(cc3cc(C)oc(=O)c3c1O)C2=O (centres undefined) | – | 3.11 µM (active)
10 | CO[C@H]1[C@@H](OC(=O)/C(C)=C\[C@@H]2O[C@@H]2[C@H]2O[C@H]2C)[C@H](O)[C@H](OCC23C[C@@H]4[C@H](C)CC[C@H]4C4(C=O)CC2C=C(C(C)C)C34C(=O)O)O[C@@H]1C (some centres undefined) | – | 22 µM (active)

Test system: not listed separately
Experiment: OV-KATE Cancer Cell Toxicity qHTS against the NCATS CANVASS Library (AID 1347345)
Settings: OV-KATE cells viability, CellTiter-Glo luminescence, 72 h; series mostly up to 38.3 µM; activity change, negative = cytotoxicity: at the top concentration
Outline: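 Cells were seeded at 1000 per well, allowed 4 h at 37 degrees C/5% CO2, then pin-treated with an 11-point compound series. After 72 h, viability was read as CellTiter-Glo luminescence following 15min at room temperature.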

Row | Compound | activity change, negative = cytotoxicity | Potency
11 | CC(C)=CCC[C@]12c3cc4c(cc3CC[C@@]1(C)[C@H](C)CC[C@@H]2O)[nH]c1ccccc14 | -23.5% | –
12 | C/C=C/C1C=CC2CC(C)CC(C)C2C1C(=O)CC(=O)NC(CO)C/C=C/CCCCC (centres undefined) | – | 10.6 µM (active)
13 | C=C1CC[C@@H](Br)C(C)(C)[C@]12CC=C(C)C(=O)C2 | 2.13% | –
14 | C=CC(CCCCC)C1C(=O)NC(=O)C1C(=O)C1C(/C=C/C)C=CC2CC(C(=O)O)CC(C)C21 (centres undefined) | -17.8% | –
15 | C=C[C@@]1(C)CC[C@@H]([C@H](C)C(=O)/C=C/C(C)(C)O)O1 | 0.325% | –
16 | O=C1CC2OCC=C3CN4C5CC3C2[C@@H]2N1c1ccccc1[C@]52C[C@@H]4C1=C[C@H]2C3CC4N(CC[C@@]45c4ccccc4N(C1=O)[C@@H]25)C/C3=C/CO (some centres undefined) | -26.5% | –
17 | C=C1CC[C@@H](O[C@H]2C[C@@](O)([C@H](C)NC(=O)c3[nH]c(C)c(Cl)c3Cl)[C@H](O)[C@@H](C)O2)[C@@H]2C=C[C@H](C)C(/C(O)=C3/C(=O)[C@H](C(C)C)N([C@@H]4O[C@H](C)[C@H](OC(N)=O)[C@H](OC(C)=O)[C@@H]4OC)C3=O)[C@@H]12 (some centres undefined) | -18.4% | –
18 | CC[C@H](C)[C@H]1NC(=O)[C@@H](NC(=O)C(C)C)[C@@H](C)OC(=O)[C@H](COC(=O)CNC(C)=O)NC(=O)[C@@H]([C@@H](C)O)NC(=O)[C@H](Cc2ccccc2)N(C)C(=O)[C@H](c2ccc(OC)cc2)NC1=O (Isobutyryl-T[d(aIle)][Phg(4-OMe)][NMeF][d(aThr)]S([Gly-Ac]); ester 1-C) | -4.1% | –
19 | C=C(C)CC[C@H](Cc1c(O)cc(O)c2c1O[C@H](c1ccc(O)cc1)CC2=O)C(=C)C | -22.5% | –
20 | C[C@]12CC[C@]3(C1)[C@H](CC2=O)C[C@@H](OC(=O)c1ccccc1)[C@H]1[C@](C)(C(=O)O)CCC[C@@]13C | -12.8% | –
21 | Cc1occ2c1C(=O)c1c(cc(O)c(O)c1O)C2=O | -15.4% | –
22 | COc1ccc2[nH]c3c(c2c1)CCN1C[C@H]2C[C@@H](OC(=O)c4cc(OC)c(OC)c(OC)c4)[C@H](OC)[C@@H](OC)[C@H]2C[C@H]31 | -23% | –
23 | CC(=O)O[C@H]1c2ccccc2-c2c3c(cc4c2[C@@H]1N(C(C)=O)CC4)OCO3 | -18.8% | –
24 | C=CC(CCCCC)C1C(=O)NC(=O)C1C(=O)C1C2C(C)CC(C(=O)O)CC2CC1(O)C(=O)/C=C/C (centres undefined) | 0.644% | –
25 | O[C@H]1c2ccccc2-c2c3c(cc4c2[C@@H]1NCC4)OCO3 | -26.1% | –
26 | C[C@]12CCC[C@](C)(C(=O)O)[C@@H]1CC[C@@]1(C)c3cocc3CC[C@H]21 | 1.87% | –
27 | COc1cc(C2OCC3C(c4ccc(O)c(OC)c4)OCC23)ccc1O (centres undefined) | -0.541% [at 7.64 µM] | –

Row | Compound | activity change, negative = cytotoxicity | Potency
28 | C[n+]1cc2cc(C(N)=O)[nH]c3c(=N)c(Cl)c(N)c1c23 | -6.24% | –
29 | COc1cc2c(c(O)c1O)C(=O)c1c(coc1C)C2=O | – | 6.66 µM (active)
30 | CCC(=O)N[C@@H](C[C@H](C)C(Cl)(Cl)Cl)C(=O)N1C(=O)C=C(OC)[C@@H]1CC(C)C | -14.6% | –
31 | O=c1cc(-c2ccc(O)c(O)c2)oc2cc(O[C@@H]3O[C@H](CO)[C@@H](O)[C@H](O)[C@H]3O)cc(O)c12 | -9.3% | –
32 | C/C1=C/[C@@H](C)[C@H](O)[C@@H](O)/C=C/CC/C=C/C(=O)O[C@@H]1[C@H](C)C(=O)CCCC1CC(=O)NC(=O)C1 | -10% | –
33 | CN1CC[C@]2(c3cccc4c3N[C@H]3N(C)CC[C@@]43[C@]34CCN(C)[C@H]3Nc3ccccc34)c3ccccc3N[C@H]12 | – | 18.8 µM (active)
34 | CC[C@H]1[C@H](C)[C@H](c2cc(OC)c(OC)cc2OC)[C@@H](C)[C@H](c2cc(OC)c(OC)cc2OC)[C@@]12C=C(OC)C(=O)C=C2OC | -18.5% | –
35 | COc1cc2c(cc1OC)[C@@H](c1ccc3c(c1)OCO3)C(C)C(C)C2=O (some centres undefined) | -14.1% | –
36 | C/C=C(/C)c1c(Cl)c(O)c(C)c2c1Oc1c(Cl)c(O)c(Cl)c(C)c1C(=O)O2 | -10.3% | –
37 | CC(C)C[C@@H]1c2c(O)c(C=O)c(O)c(C=O)c2O[C@]2(C)C=C[C@@H](C(C)C)C[C@H]12 | -6.95% | –
38 | C/C=C(/C)c1cc(O)c(C)c2c1Oc1cc(O)cc(C)c1C(=O)O2 | 0.562% | –
39 | CC(C)[C@]12CC[C@@]3(C)[C@H](C)CC[C@H](O)[C@@]3(CC1)c1cc3c(cc12)[nH]c1ccccc13 | -27.7% | –
40 | C[C@H]1C=C[C@H]2CCCC[C@@H]2[C@H]1C(=O)[C@H]1CC2=C(C(=O)O)CCN2C1=O | -17.1% | –
41 | C/C=C(/C)c1c(Cl)c(OC)c(C)c2c1Oc1c(Cl)c(O)c(Cl)c(C)c1C(=O)O2 | -10.6% | –
42 | C/C(=C\CC[C@@H](C)[C@H]1CC[C@]2(C)C3=CCC4C(C)(C)[C@@H](O)C[C@@H](O)[C@]4(C)C3[C@H](O)C[C@@]12C)CO (some centres undefined) | -10.1% | –
43 | COC12OC1(C13OC1(OC)C(=O)c1cc4cc(C)oc(=O)c4c(O)c1C3O)C(O)c1c(cc3cc(C)oc(=O)c3c1O)C2=O (centres undefined) | 2.21% | –
44 | CO[C@H]1[C@@H](OC(=O)/C(C)=C\[C@@H]2O[C@@H]2[C@H]2O[C@H]2C)[C@H](O)[C@H](OCC23C[C@@H]4[C@H](C)CC[C@H]4C4(C=O)CC2C=C(C(C)C)C34C(=O)O)O[C@@H]1C (some centres undefined) | 4.39% | –
